In the library only some 11% were active in any assay of this set; here they are far more common.
Pf growth 48h: P. falciparum growth inhibition at 48 hours (one generation); P. falciparum luciferase growth in erythrocytes, 48 h; Potency, µM (top dose mostly 28.7 µM), without a hit: top-dose activity change, negative = inhibition, actives largely listed as inhibitors; 310,000 tested, 5.9% active; note: % is set by controls: 0 for no effect and ±100 for the full control effect
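Luminescence readout; reporter = integrated firefly luciferase in P. falciparum. RBC culture at 2% hematocrit, 0.1% parasitemia final, 37 C/5% CO2; decreased signal taken as growth inhibition.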
AMA1-RON2 inh: inhibitors of Plasmodium falciparum AMA1-RON2 interaction. 360,000 tested, 0.2% active. AID 720542. Potency, µM (titrated, usually from 58.2 µM), for inactives: at the highest dose activity change, negative = inhibition, hits mostly inhibitors. AlphaScreen AMA1-biotinylated RON2 peptide binding;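 note: 0% = vehicle wells and -100% = peptide control; nearly all actives have a fitted effect of over 45% in size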
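AMA1 (3D7) with his tag at 25 nM final met compounds first, then biotinylated RON2 peptide at 25 nM; detection used donor plus acceptor beads, 10 µg/mL apiece, read by AlphaScreen after 30 min at room temperature.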
Pf growth 96h: P. falciparum growth inhibition at 96 hours. P. falciparum luciferase reporter growth, 96 h. Potency, µM (series often up to 28.7 µM), for inactives: at the highest dose activity change, negative = inhibition, most hits filed as inhibitors. 320,000 tested, 6.9% active; note: % is set by controls: 0 for no effect and ±100 for the full control effect
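Infected RBCs, 2% Hct / 0.05% parasitemia final; luciferase-reporter P. falciparum; cpd 96 h, 37 C, 5% CO2; luciferase detection reagent; luminescence.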
Sm TGR inh: S. mansoni TGR enzyme inhibition; Potency, µM (doses to about 114 µM), for inactives: at the top dose activity change, negative = inhibition, most hits filed as inhibitors; AID 485364; purified TGR, DTNB reduction, TNB absorbance 405 nm; 360,000 tested, 3% active; Q962Y6; note: % is set by controls: 0 for no effect and ±100 for the full control effect; nearly all actives have a fitted effect of over 60% in size
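Kinetic colorimetric format: TGR-catalysed, NADPH-driven DTNB reduction monitored via TNB absorbance. Enzyme dispensed at 20 nM; compound exposure 15 min at room temperature before reaction start.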
NS1 inh: blocks influenza NS1 protein function. Potency, µM (series often up to 46.1 µM), for inactives: at the highest dose activity, positive = more growth. 270,000 tested, 0.4% active. AID 2326; calls by dose curve; note: actives are rising curves; nearly all actives have a fitted effect of over 50% in size
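Compounds were scored for reversing the slow growth caused by influenza A NS1 in S. cerevisiae, measured by optical density at 600 nm. Assay medium contained 2% galactose at pH 6.0; NS1-free yeast of the same strain were the positive control.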
Active calls of the source: *; u = inconclusive; x = not tested or not shown; [ ] = dose if it differs, or a comment. Unless noted, calls come from the whole dose curve; as a rule, active = well fitted curve in the direction sought with a large enough effect; inconclusive = small, poorly fitted or top-dose-only effect, or another doubt; inactive = no such curve, though single readings can be large; an effect the other way counts as inactive or inconclusive. Potency is the fitted concentration of half-maximal effect.

SMILES | Pf growth 48h | AMA1-RON2 inh | Pf growth 96h | Sm TGR inh | NS1 inh
COc1ccc(-n2cc(CN(C)C(C)c3ccncn3)c(-c3cccc(F)c3)n2)cc1 (stereo unspecified) | 10µM* | 28% | 8% | -15% | -4%
COC(=O)c1ccc(NC(=O)CCN2CCN(CCC(=O)Nc3ccc(C(=O)OC)cc3)CC2)cc1 | -20% | -2% | u | -5% | 5%
COc1ccccc1N1CCN(c2ccnc3cc(Cl)ccc23)CC1 | u | -19% | 0.47µM* | -1% | 9%
Cc1ccc(Cn2ccsc2=NC(=O)CCl)cc1 | u | 1% | u | 14µM* | x
C=C(C)C(=O)OC1(C(F)(F)F)Oc2cc(C)ccc2NC1=O (stereo unspecified) | u | 20% | -5% | 40µM* | -37%
Cc1cccc(C)c1NS(=O)(=O)c1cc2c3c(c1)CC(=O)N3CCC2 | 9.3µM* | 8% | u | 6% | u
Cn1cncc1C#Cc1ccc2cc(CCO)oc(=O)c2c1 | -6% | -22% | u | 11µM* | x
O=c1cc(O)c2sc(Nc3cccc(C(F)(F)F)c3)nc2[nH]1 | u | -3%[2.32 µM] | 0% | -3% | u
COc1cccc(C(=O)Nc2ccc(S(=O)(=O)NCc3ccco3)cc2)c1 | -4% | u | x | -10% | -1%
Cc1cccc(C(=O)N2CCN(c3ncnc4c3cnn4-c3ccccc3)CC2)c1 | 9.3µM* | 21% | -15% | 2% | -14%
O=C(CN1CCSC1=O)N1CCN(S(=O)(=O)c2ccc(F)cc2)CC1 | -1% | 0% | 33% | -2% | x
CCc1cc2ccc(C)cc2nc1SCC(=O)N1CCN(C(=O)c2ccco2)CC1 | u | 8% | 63% | 40µM* | -49%
CC1CCCC(C)N1C(=O)CSc1nnc(CSc2ncccn2)n1C (stereo unspecified) | -6% | 17% | 10µM* | 5% | -5%
Cc1ccccc1C(=O)O/N=C(\N)c1ccccc1 | 6%[0.00184 µM] | 9% | 4% | 1% | -54%
CCc1nc2c(OCCOc3ccc(F)cc3)cccn2c1N(C)C(=O)c1cccs1 | x | -11% | x | x | x
COc1cccc(NC(=O)CC(=O)c2ccccc2)c1 | 5% | -10% | 129% | 6% | 1%
Cc1c(C(=O)N(C)C)sc2c1c(=O)n(-c1ccc(F)cc1)c(=O)n2Cc1ccccc1C#N | x | x | x | 9% | x
CCN(CCCNC(=O)CC(C(=O)N1CCc2ccccc21)n1ccnc1)c1cccc(C)c1 (stereo unspecified) | 10µM* | u | u | -7% | -5%
COCCCN1C(=O)c2[nH]nc(-c3cc(C)cc(C)c3O)c2C1c1ccc(O)c(OC)c1 (stereo unspecified) | 9.3µM* | 31% | u | 0% | u
COc1cc(C)ccc1OCC(=O)OCC(=O)c1[nH]c(C)c(C(C)=O)c1C | x | -2% | x | x | x
O=C(CCc1nc2ccccc2c(=O)[nH]1)N1CCN(S(=O)(=O)c2ccccc2Br)CC1 | u | 15% | u | -1% | x
Cc1ccc2[nH]c(=O)c(C(c3nnnn3C(C)(C)C)N3CCN(C(=O)c4ccco4)CC3)cc2c1 (stereo unspecified) | 9.3µM* | 2% | u | u | 7%
O=C1c2ccccc2C(=O)c2ccccc21 | u | x | 15µM* | x | x
Cc1cccn2c(=O)c3c(nc12)N1CCC(Cc2ccccc2)CC1C1(C3)C(=O)N(C)C(=O)N(C)C1=O (stereo unspecified) | u | 1% | u | -1% | u
CCc1ccc(NC(=O)CCCN2C(=S)NC(C)(C)CC2C)cc1 (stereo unspecified) | u | 0% | 1.9µM* | 6% | x
SMILES | Pf growth 48h | AMA1-RON2 inh | Pf growth 96h | Sm TGR inh | NS1 inh
Cc1ccc2nc(-c3ccc(C#N)cc3)c(Cc3cccc(Cl)c3)n2c1 | x | 14% | x | x | x
CCOc1cc(C#N)c(NC(=O)Cn2nnc3ccccc32)cc1OCC | 6% | -8% | 5.9µM* | 4% | 9%
CCCc1cc(=O)n(-c2nc3ccccc3s2)[nH]1 | -3% | 119% | 6% | -14% | 2%
COc1ccc(NS(=O)(=O)c2ccc3c(c2)NC(=O)CCS3)cc1Cl | -26% | 0% | 5.9µM* | 3% | u
Cn1cnc(S(=O)(=O)N2CCCC(C(=O)Nc3ccc(OC(F)(F)F)cc3)C2)c1 (stereo unspecified) | x | x | x | 3% | x
COc1ccc(-c2nn(-c3ccccc3)cc2/C=N/NC(=O)c2ccc3c(c2)OCO3)cc1 | u | x | u | 3% | 5%
Cc1ccccc1CN1C(=O)c2ccccc2C1c1nnnn1C(C)C (stereo unspecified) | x | 4% | x | x | x
COc1cc(/C=C/C(=O)OCC(=O)NC(=O)NC2CCCCC2)ccc1OC(F)F | -3% | -2% | 7% | -27% | -10%

Source: PubChem BioAssay
